NS1 function inh = blocks influenza NS1 protein function. Potency, µM (doses to about 46.1 µM). 270,000 tested, 0.4% active. AID 2326; calls by dose curve; also: actives are rising curves; nearly all actives have a fitted effect of over 50% in size
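OD600 was taken as the measure of yeast growth restored by compound in an NS1-expressing S. cerevisiae strain. Cells had been washed out of glucose medium and diluted 1:100 into galactose -URA medium, pH 6.0.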
Pf growth 96h = P. falciparum growth inhibition at 96 hour, primary screen for plastid delayed-death inhibitors; 320,000 tested, 6.9% active; P. falciparum luciferase reporter growth, 96 h; Potency, µM (top dose mostly 28.7 µM), most hits filed as inhibitors
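96 h incubation, 37 C, 5% CO2, of luciferase-reporter P. falciparum-infected RBCs (2% hematocrit, 0.05% parasitemia final) with test compounds; endpoint luminescence.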
SARS PLpro yeast = SARS-CoV PLP inhibition in yeast. S. cerevisiae expressing SARS-CoV PLpro, growth rescue. 330,000 tested, 0.19% active. Potency, µM (doses to about 32.9 µM), usual class: activators; calls by dose curve; also: nearly all actives have a fitted effect of over 55% in size
Pf growth 48h = inhibits P. falciparum growth in the first generation, 48 h; P. falciparum luciferase growth in erythrocytes, 48 h; Potency, µM (titrated, usually from 28.7 µM), hits mostly inhibitors; 310,000 tested, 5.9% active; AID 504832
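In quantitative HTS format, infected erythrocytes bearing luciferase-reporter parasites were treated for a single generation at 37 C. Luminescence after adding detection reagent served as the growth measure.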
Of the large screens only hits and unclear results are named; the others gave an inactive call. Hits are enriched below; roughly 10% of the tested compounds scored in any of these assays. Unless noted, calls follow the shape of the dose curve; as a rule, active = well fitted inhibition curve with a large enough effect; inconclusive = small, poorly fitted or top-dose-only effect, or another doubt; inactive = no such curve, though single readings can be large or run the other way.

COc1ccc(N(C)C(=O)C2CCN(S(=O)(=O)c3cccc4nonc34)CC2)c(OC)c1	Pf growth 96h 9.3µM, Pf growth 48h inconclusive
CCCc1cc(C(=O)Nc2ccccc2C(=O)OC)no1	Pf growth 96h 11.7µM
CC(=O)Nc1ccc(OCC(O)Cn2c3ccccc3c3ccccc32)c(C)c1 (configuration not stated)	Pf growth 96h 10µM, Pf growth 48h inconclusive
C=CCN1C(=O)c2ccccc2NC1c1ccc(Br)s1 (configuration not stated)	Pf growth 96h 10µM, Pf growth 48h 13µM
COc1cc2c(cc1OC)CN(c1nc(CN3CCCC3)nc3sc(C)c(C)c13)CC2	Pf growth 96h inconclusive, Pf growth 48h inconclusive (no result: NS1 function inh)
O=Cc1c(N2CCN(CCO)CC2)nc2ccccn2c1=O	Pf growth 96h 10µM
COc1c2ccccc2nc2ccccc12	Pf growth 48h 2.08µM
CC(=O)Nc1ccc(S(=O)(=O)N(C)CC(=O)OCC(=O)N2CCCC2=O)cc1	Pf growth 48h inconclusive (no result: NS1 function inh)
CCN(c1ccc(NC(=O)COC(=O)CCC(=O)c2ccc(F)cc2)cc1)C(C)C	none (no result: Pf growth 96h)
COc1ccc(N(C(=O)c2snc(C(N)=O)c2N)C(C(=O)NCC2CCCO2)c2ccc(C)o2)cc1OC (configuration not stated)	Pf growth 48h 8.3µM
COCCn1c(SC(C)C(=O)NCC2CCCO2)nc2scc(-c3ccc(F)cc3)c2c1=O (configuration not stated)	Pf growth 96h inconclusive, Pf growth 48h 13µM (no result: NS1 function inh)
CCOc1cc(/C=C(\C#N)c2nc3ccccc3[nH]2)ccc1OC(C)C(=O)O (configuration not stated)	none
CCN(CC(=O)Nc1ccccc1C(F)(F)F)C(=O)CN1C(=O)NC(C)(c2ccccc2)C1=O (configuration not stated)	none (no result: NS1 function inh)
CCCCC(CC)C(=O)Nc1cc(C(=O)NCCC)ccc1N1CCC2(CC1)CC(c1cccc(Br)c1)=NO2 (configuration not stated)	Pf growth 96h 2.6µM, Pf growth 48h 3.7µM (no result: NS1 function inh)
O=C(NC1CCCCC1)c1cc(-c2cccs2)on1	Pf growth 96h inconclusive
CCOC(=O)[C@H]1[C@H]2COc3ccc(C)cc3[C@@H]2N2C(=O)c3cc(OC)c(OC)cc3NC(=O)[C@@]12C	Pf growth 96h inconclusive, Pf growth 48h 11.7µM (no result: NS1 function inh)
C=CCOc1ccccc1CNc1cccc(F)c1	Pf growth 96h 10µM
NC(N)=N/N=C/c1ccc(OCc2ccccc2)c(OCc2ccccc2)c1	Pf growth 96h inconclusive, Pf growth 48h 0.522µM
CCC(C)n1ncn(-c2ccc(N3CCN(c4ccc(O)cc4)CC3)cc2)c1=O (configuration not stated)	none
NC1(P(=O)(O)O)CCCCC1	none (no result: Pf growth 96h, SARS PLpro yeast, Pf growth 48h)
Cc1ccnn1CCC(=O)N1CCCC(CCC(=O)N2CCN(c3ccccn3)CC2)C1 (configuration not stated)	none
COc1cc(OC)c(OC)cc1/C=C1/C(=O)N=C(N)N1C	none (no result: NS1 function inh)
Cc1cccc2c(C(=O)N3CCN(c4ccccc4)CC3)cc(-c3ccncc3)nc12	Pf growth 96h inconclusive, Pf growth 48h 8.3µM
CC(=O)NCC1CCN(C(=O)C2CCC(=O)N(CCc3cccc(F)c3)C2)CC1 (configuration not stated)	Pf growth 96h 13µM
COc1ccc(OCC(=O)Nc2ccc3oc(-c4ccncc4)nc3c2)cc1	none
CC(NS(=O)(=O)c1ccccc1)C(=O)Nc1ccc2c(c1)OCCO2 (configuration not stated)	Pf growth 96h 7.4µM
CCOc1cc(C(=O)N2CCC(CC3CC(c4cccc(Br)c4)=NO3)(C(=O)NCC3CCCCC3)CC2)cc(OCC)c1OCC (configuration not stated)	Pf growth 96h inconclusive, Pf growth 48h 0.37µM
COc1ccc(C(C[N+](=O)[O-])c2c(-c3ccccc3)cc3ccccn23)c(OC)c1 (configuration not stated)	Pf growth 48h 10µM (no result: Pf growth 96h)
N#C/C(=C\c1ccccn1)c1ccccn1	Pf growth 96h 8.3µM, Pf growth 48h inconclusive
CCN1CCN(c2ccc(S(=O)(=O)N3CCCCC3)cc2NC(=O)CC(C)c2ccccc2)CC1 (configuration not stated)	Pf growth 96h inconclusive, Pf growth 48h 9.28µM (no result: NS1 function inh)
O=C(N/N=C/c1ccccc1C(=O)O)c1cccc(S(=O)(=O)N2CCCCC2)c1	none (no result: NS1 function inh)
C1CCN2C[C@@H]3C[C@@H](CN4CCCC[C@H]34)[C@H]2C1	Pf growth 48h inconclusive (no result: NS1 function inh, SARS PLpro yeast)
CN(C)c1cccc(C(=O)OC(C(=O)Nc2ccc(Cl)cc2C(F)(F)F)c2ccccc2)c1 (configuration not stated)	NS1 function inh inconclusive, Pf growth 96h 12µM, Pf growth 48h inconclusive
COc1ccc(OCC(O)CN(CCO)CC(O)Cn2ccc3ccccc32)cc1 (configuration not stated)	Pf growth 48h inconclusive
CCN1CCN(c2nc(S(=O)(=O)c3ccc(C)cc3)c(Cl)s2)CC1	Pf growth 96h inconclusive, Pf growth 48h inconclusive (no result: NS1 function inh)
CN(C)C1=NC[C@H](Cc2ccccc2)N1CCC1CCCC1	Pf growth 96h inconclusive, Pf growth 48h 10µM (no result: NS1 function inh)
CCc1ccc(-c2nn(-c3cc(Cl)ccc3[N+](=O)[O-])c(=O)c3ccccc23)cc1	Pf growth 96h 9.3µM, Pf growth 48h inconclusive
CN(C)C1=NC[C@H](Cc2ccccc2)N1CCCC1CCCCC1	Pf growth 96h 5.2µM, Pf growth 48h 7.4µM (no result: NS1 function inh)
C=C1C[C@H](O)[C@@H]2[C@H](OC(=O)[C@H]2C)[C@H]2[C@H](C)[C@@H](O)C[C@@H]12	none (no result: NS1 function inh)
CCCC(=O)NC(c1ccc(OCC)cc1)c1ccc(OC)c(OC)c1 (configuration not stated)	Pf growth 48h inconclusive
CC(C)(O)C#Cc1ccc(C(=O)N2CCN(c3ccc(Cl)cc3)CC2)cc1	Pf growth 96h 6.6µM (no result: NS1 function inh)
CNS(=O)(=O)c1cc(N(C)S(=O)(=O)c2ccc(C)cc2)c(C)cc1C	none
CSc1nc2ccc(S(=O)(=O)N3CCOCC3)cc2s1	Pf growth 96h inconclusive
Cc1ccc(NC(=O)CN2CCCC2c2cccs2)cc1S(=O)(=O)N1CCCCC1 (configuration not stated)	Pf growth 96h inconclusive, Pf growth 48h 9.3µM (no result: NS1 function inh)
O=C(COC(=O)/C=C/c1ccc(C(F)(F)F)cc1)NCc1ccco1	none
COc1ccc(-c2nc3c(c(SCC(=O)N4CCOCC4)n2)Cc2c(CO)cnc(C)c2O3)cc1	Pf growth 48h inconclusive
Cc1ccc2c(c1)nc(-n1nc(C)cc1C)c1nnnn12	Pf growth 96h inconclusive (no result: NS1 function inh)
Cc1cc(C)n(-c2nc(SCC(=O)NCC3CCCO3)c3c4c(sc3n2)CCCC4)n1 (configuration not stated)	Pf growth 96h 4.1µM, Pf growth 48h 12µM
CCC(C)(C)n1nnnc1C(c1ccc(F)cc1)N1CCN(C(=O)c2ccco2)CC1 (configuration not stated)	none
CCN1C(=O)/C(=C2/C=Cc3cc(C)ccc3N2CC)N(C)C1=S	Pf growth 96h 8.28µM, Pf growth 48h inconclusive
COc1ccc(N2CCN(C(=O)COC(=O)COc3cccc(C(F)(F)F)c3)CC2)cc1	none (no result: NS1 function inh)
CSc1ccccc1NC(=O)CSc1nnc(COc2ccccc2)o1	Pf growth 96h inconclusive
Cc1nn(Cc2ccccc2Cl)c(C)c1NC(=O)CCCn1nc([N+](=O)[O-])c(Cl)c1C	Pf growth 96h 4.7µM, SARS PLpro yeast inconclusive
CCN1CCN(Cc2ccc(NC(=O)c3cc(NC(=O)c4cncc(-c5cccs5)c4)cc(OC)c3)cc2C(F)(F)F)CC1	Pf growth 96h inconclusive, Pf growth 48h inconclusive
COc1ccc(CCNC(=O)c2cc(-c3cc(C)ccc3O)n[nH]2)cc1OC	Pf growth 96h inconclusive (no result: Pf growth 48h)
COc1ccc(CNC(=O)CN(C(=O)c2snc(C(N)=O)c2N)c2ccccc2F)cc1	none
Cc1ccc2cc(CN(Cc3ccc4c(c3)OCO4)Cc3nnnn3Cc3ccco3)c(=O)[nH]c2c1C	Pf growth 96h inconclusive, Pf growth 48h 8.3µM

Assay outcomes: PubChem BioAssay, National Center for Advancing Translational Sciences (NCATS)
